Source: PubChem
Hits are enriched below; roughly 7.5% of the tested compounds scored in any of these assays.
FLuc counter: inhibits or activates purified firefly luciferase, miR-21 counter-screen; Potency, µM (titrated, usually from 57.5 µM), usual class: inhibitors; purified FLuc, Km substrates, luminescence inhibition; P08659; 360,000 compounds, 6.9% hits; note: nearly all actives have a fitted effect of over 55% in size
Target sequence (P08659 whole entry, looked up): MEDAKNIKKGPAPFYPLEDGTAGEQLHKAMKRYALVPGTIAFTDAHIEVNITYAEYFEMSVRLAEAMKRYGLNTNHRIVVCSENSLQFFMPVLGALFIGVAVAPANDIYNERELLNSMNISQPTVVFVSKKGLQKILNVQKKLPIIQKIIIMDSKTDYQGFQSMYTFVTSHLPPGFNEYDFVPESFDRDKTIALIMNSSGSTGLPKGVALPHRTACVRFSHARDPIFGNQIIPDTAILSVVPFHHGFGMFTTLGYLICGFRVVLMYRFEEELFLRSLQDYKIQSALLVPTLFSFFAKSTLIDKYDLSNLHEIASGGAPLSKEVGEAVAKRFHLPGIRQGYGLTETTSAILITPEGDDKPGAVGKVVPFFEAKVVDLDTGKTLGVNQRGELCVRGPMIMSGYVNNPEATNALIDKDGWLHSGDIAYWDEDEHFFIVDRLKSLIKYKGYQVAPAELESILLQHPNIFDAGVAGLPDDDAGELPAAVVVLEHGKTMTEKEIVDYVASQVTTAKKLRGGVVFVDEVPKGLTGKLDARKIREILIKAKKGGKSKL
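Biochemical qHTS of compounds, final roughly 60 µM downward over six points, against 10 nM purified firefly luciferase using Km concentrations of substrates (10 uM D-luciferin, 10 uM ATP) in Tris acetate pH 7.5 buffer; luminescence output.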
Rab9 promoter act: activators of Rab9 promoter; 320,000 compounds, 2.8% hits; Huh7 Rab9 promoter-luciferase reporter, luminescence, 24 h; Potency, µM (highest dose often 9.22 µM), usual class: activators; note: nearly all actives have a fitted effect of over 60% in size
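Measured in stably transfected Huh7 cells bearing a Rab9 promoter–luciferase construct: 24 h compound treatment at 37 °C, followed by luminescence detection.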
ELG1 genotox: induces genotoxicity in HEK293T cells with luciferase-tagged ELG1. Potency, µM (top dose mostly 46 µM), usual class: activators. 330,000 compounds, 1.3% hits. HEK293T ELG1-luciferase reporter, luminescence, 16 h; note: nearly all actives have a fitted effect of over 60% in size
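Screening used a luciferase reporter fused to human ELG1 in HEK293T cells. Luminescence was read on a CCD plate imager after 16 hr exposure and 30 min ONE-Glo incubation.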
NPC1 promoter act: activates the NPC1 promoter. 320,000 compounds, 2.4% hits. Potency, µM (top dose mostly 9.22 µM), most hits filed as activators. Huh7 NPC1 promoter luciferase reporter, 24 h; note: nearly all actives have a fitted effect of over 60% in size
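Huh7 cells stably carrying NPC1 promoter–luciferase, plated in Opti-MEM with 10% FBS for 2 h, were exposed to compound in DMSO for 24 h at 37 °C; luciferase reagent was added for 10 min and luminescence read.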
SMN2 splice up: increases expression of the SMN2 splice variant; HEK293 SMN2-luciferase splicing reporter, luminescence, 30-36 h; Potency, µM (titrated, usually from 46.1 µM), usual class: activators; 210,000 compounds, 2.8% hits; AID 1458; note: nearly all actives have a fitted effect of over 55% in size
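HEK293 cells carry an SMN2 minigene-luciferase reporter in which exon 7 inclusion puts luciferase in frame. Cells were seeded at 2000 cells/well, attached for 10-12 hours, then exposed to compounds for 30-36 hours at 37C before ONE-Glo luminescence.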
Numbers stand for hits; . = inactive; ? = inconclusive; / = no result given. Calls come from the whole dose curve; as a rule, active = well fitted curve in the direction sought with a large enough effect; inconclusive = small, poorly fitted or top-dose-only effect, or another doubt; inactive = no such curve, though single readings can be large; an effect the other way counts as inactive or inconclusive.

SMILES	FLuc counter	Rab9 promoter act	ELG1 genotox	NPC1 promoter act	SMN2 splice up
Cc1cc(C=C2C(=O)NC(=O)NC2=O)c(C)n1-c1cccnc1	?	.	.	.	/
CCOc1ccccc1-n1c(O)c(C=NCCCN(CC)CC)c(=O)[nH]c1=O	.	.	.	.	.
Cc1cccc(N=Nc2ccc(N(C)C)cc2)c1	0.675µM	1.26µM	4.61µM	0.631µM	/
CCC(COC(=O)NC)NC(=O)Oc1cccc(C)c1 (stereo not given)	.	.	.	.	.
CCOc1ccc(CN2CCCC(C(=O)c3ccccc3OC)C2)cc1 (stereo not given)	.	.	.	.	/
COc1cccc(-n2nc(C(=O)N3CCC4(CC3)OCCO4)c3ccccc3c2=O)c1	.	.	.	.	.
CCC1(c2ccc(N)cc2)CCC(=O)NC1=O (stereo not given)	/	.	/	.	.
CN(C)c1ccc2c(c1)N=C(c1ccco1)OP2(=S)N1CCOCC1 (stereo not given)	15.1µM	.	?	.	.
CCC(=NCc1ccc(F)cc1)c1c(O)n(C)c(=O)n(C)c1=O	.	.	.	.	.
COc1ccc(CN2C(=O)NC(=O)/C(=C/c3ccc([N+](=O)[O-])o3)C2=O)cc1	19µM	.	.	.	.
CC(ON1CC1(C(F)(F)F)C(F)(F)F)(C(N)=O)C(N)=O (stereo not given)	.	.	.	.	.
O=C(c1cc(-c2ccccc2)on1)N1CCC2(CC1)OCCO2	15.1µM	3.98µM	?	?	17.8µM
O=C(Cc1c(O)c2ccccc2oc1=O)c1ccc(F)cc1	3.01µM	?	.	?	/
CCOC(=O)C1CCCN(C(=O)c2ccc3oc(Cc4ccccc4)nc3c2)C1 (stereo not given)	12µM	4.47µM	?	3.55µM	/
O=C(Nc1ccc(F)cc1F)c1cccn(Cc2ccccc2)c1=O	?	.	.	.	.
COc1ccc2nc(NC3=NCCN3)sc2c1	5.36µM	2.51µM	18.4µM	2.82µM	10µM
c1ccc(N=Nc2ccccc2)cc1	/	/	/	/	.
Cc1cc(C=C2C(=O)N(C)C(=S)N(C)C2=O)c(C)n1C1CCCCC1	3.38µM	.	.	.	.
Cc1ccc(OCCOc2cccc(C=C3C(=O)NC(=O)NC3=O)c2)c(C)c1	7.57µM	0.126µM	?	0.0891µM	/
CCc1cc2c(=O)n(C(C)C(=O)OC3CCCCC3)cnc2s1 (stereo not given)	15.1µM	?	9.2µM	?	11.2µM
NC(=O)c1cn(C2OC(CO)C(O)C2O)c2ncnc(N)c12 (stereo not given)	.	.	.	.	.
Nc1c2c(nc3sc4c(c13)CCCC4)CCCCC2	1.9µM	2.24µM	.	2.82µM	8.91µM
CCN(CC)C(=O)c1ccc(NC(=O)COc2ccccc2F)cc1	?	.	.	.	.
CN1CCN(c2cc(N3CCCCCC3)c(F)cc2[N+](=O)[O-])CC1	.	.	.	.	.
CCOc1ccccc1Oc1coc2cc(OC(=O)c3ccco3)ccc2c1=O	15.1µM	.	.	.	?
SMILES	FLuc counter	Rab9 promoter act	ELG1 genotox	NPC1 promoter act	SMN2 splice up
CCOC(=O)Cn1cc(C(=O)c2ccccc2)c2ccccc21	.	.	.	.	/
O=C(CNC(=O)c1ccc(Cl)cc1)OCC(=O)c1ccc2c(c1)OCCO2	21.3µM	.	.	.	.
N#C/C(=C\c1ccc(O)c(O)c1)C(=O)NCCCNC(=O)/C(C#N)=C/c1ccc(O)c(O)c1	/	.	/	.	.
Cc1ccc2nc(NC(=O)c3cccn(Cc4ccc(Cl)cc4)c3=O)sc2c1	.	/	/	/	/
CCOc1ccc2nc(NC(=O)c3cccn(Cc4ccccc4)c3=O)sc2c1	6.01µM	/	/	/	/
CNC(=O)Oc1cccc(-c2cn3cc(Cl)ccc3n2)c1	2.69µM	3.55µM	?	3.16µM	?
O=C1NC(=O)N(Cc2ccccc2Cl)C(=O)/C1=C/c1cccs1	15.1µM	.	?	.	.
O=P(O)(O)c1ccccc1OCCOCCOCCOCCOc1ccccc1P(=O)(O)O	?	3.55µM	.	3.98µM	.
COCCCn1c(-c2ccc(OC)cc2)cc(C(=O)NC2CCCCCCC2)c1C	.	.	.	.	.
CN(C)c1ccc(/C=C/[N+](=O)[O-])cc1	?	.	?	.	11.2µM
C/C(=C\c1ccc(N(C)C)cc1)[N+](=O)[O-]	?	.	.	.	.
O=C(c1cc2ccccn2n1)N1CCC2(CC1)OCCO2	.	.	.	.	.
CCN(CC)c1ccc(C=C2C(=O)NC(=S)NC2=O)cc1	19µM	.	?	.	/
O=C(Nc1ccc2nc(SCC(=O)N3CCOCC3)sc2c1)c1ccc(Cl)cc1	10.7µM	/	/	/	/
COc1cc(/C=N/NC(=O)CN2CCCCC2)ccc1OCc1ccccc1	12µM	.	?	.	?
Nc1ccccc1C(=O)OCC(=O)c1ccc2c(c1)OCCO2	0.0757µM	3.16µM	?	2.82µM	.
CC(=NCc1cccnc1)c1c(O)n(C2CCCCC2)c(=O)[nH]c1=O	.	.	.	.	.
O=C1NC(=O)C(=Cc2cccc(OCCOc3ccccc3)c2)C(=O)N1	15.1µM	0.316µM	?	0.562µM	/
Cc1ccccc1Cn1cccc(C(=O)Nc2nc3ccccc3s2)c1=O	0.426µM	/	/	/	/
O=C(CSc1nnc(NC(=O)c2ccccc2F)s1)NCc1ccc(F)cc1	12µM	?	?	?	/
COC(=O)c1ccc(NC(=O)CSc2nc3ccc(N4C(=O)C5C6C=CC(C6)C5C4=O)cc3s2)cc1 (stereo not given)	13.5µM	.	.	.	.
CC(C)N(Cc1nccn1C)C(=O)CCc1nnc(CCCc2ccccc2)o1	?	.	?	?	/
O=C(c1cc2c(s1)CCCCCC2)N1CCC2(CC1)OCCO2	?	.	.	.	.
O=C(Nc1ccc(Cl)c(Cl)c1)c1ccco1	21.3µM	?	?	?	/
CC(=O)Nc1ccccc1C(=O)OCC(=O)c1ccc2ccccc2c1	12µM	/	.	.	/
SMILES	FLuc counter	Rab9 promoter act	ELG1 genotox	NPC1 promoter act	SMN2 splice up
Cc1ccc(/C=C2/C(=O)NC(=O)N(Cc3ccc(F)cc3)C2=O)o1	.	.	.	.	/
COc1ccc(-n2nc(C(=O)NCC(=O)N3CCC4(CC3)OCCO4)c3ccccc3c2=O)cc1OC	3.01µM	?	.	.	/
CC(C)CN(CC(C)C)c1ccc(C=C2C(=O)NC(=S)NC2=O)cc1[N+](=O)[O-]	.	.	.	.	.
COc1ccc(NC2=NC(C)(C)CS2)cc1	?	?	?	?	11.2µM
C=CCNC(=S)Nc1ccc(OC(=O)Nc2ccc(Cl)c(Cl)c2)cc1	.	.	.	.	/
c1ccc2sc(NC3=NCCN3)nc2c1	?	?	.	?	?
O=c1c2ccccc2nc(-c2ccccc2)n1-c1ccccc1	.	.	.	.	/
Cc1noc(C)c1C(=O)N1CCC[C@@]2(CCN(CC(C)C)C2)C1	/	/	/	/	.
CC(C)(C)c1ccc(C(=O)C2CCCN(Cc3ccon3)C2)cc1 (stereo not given)	16.9µM	?	.	?	/
Oc1ccc2c3c1O[C@H]1c4[nH]c5c(c4C[C@@]4(O)[C@@H](C2)N(CC2CC2)CC[C@]314)C[C@@]1(O)[C@H]2Cc3ccc(O)c4c3[C@@]1(CCN2CC1CC1)[C@H]5O4	/	.	/	.	.
